Screening data (PubChem BioAssay)
A selection: hits, their analogues and other compounds. The true share with any hit is near 4.8%.
hcDAF-12 act – activators of H. contortus DAF-12 nuclear receptor; 1.4% of 370,000 active; activation, % at 6.8 µM; HEK293 hcDAF-12 lit1-tk-luc reporter, luminescence; 0% DMSO, 100% Δ7-dafachronic acid;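 active = activation above the mean of all tested compounds plus 3 SD, cut at about 5.5% in these data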;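 note: 100% = response to 3 µM Δ7-dafachronic acid high control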
hgDAF12 agonist – hgDAF-12 agonism, primary luciferase screen; HEK293 GAL4-hgDAF12 UAS-luciferase reporter, agonist luminescence; normalized to butyrate control; activation, % at 6.8 µM; 1.8% of 370,000 active; AID 687014;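 active = activation above a cutoff set at the mean of all screened compounds plus 3 SD, cut at about 10% in these data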;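 note: 0% = DMSO wells and 100% = sodium butyrate wells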
DAX1 inh-1 – blocks DAX1 repression of SF-1 activated StAR promoter; 1.1% of 370,000 active; inhibition, % at 6.8 µM; AID 652010; HEK293T StAR-luciferase reporter, SF-1/DAX-1 repression relief;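 active = inhibition above the mean over all tested compounds plus 3 SD, cut at about 3.6% in these data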;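 note: 0% = DAX-1 cells with DMSO and 100% = cells lacking DAX-1 with DMSO; higher inhibition means more luminescence from relief of DAX-1 repression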
DAX1 inh-2 – inhibits human nuclear receptor DAX1 | HEK293 Gal4-DAX1 luciferase reporter, luminescence | P51843 | 0.99% of 340,000 active | inhibition, % at 6.75 µM;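 active = inhibition above the mean over all tested compounds plus 3 SD, cut at about 4.2% in these data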;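 note: 0% = DAX1-transfected cells with DMSO and 100% = empty-vector control cells with DMSO; inhibition shows as a rise in luminescence from relieved DAX1 repression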
Target sequence (P51843 207-470 limits assumed): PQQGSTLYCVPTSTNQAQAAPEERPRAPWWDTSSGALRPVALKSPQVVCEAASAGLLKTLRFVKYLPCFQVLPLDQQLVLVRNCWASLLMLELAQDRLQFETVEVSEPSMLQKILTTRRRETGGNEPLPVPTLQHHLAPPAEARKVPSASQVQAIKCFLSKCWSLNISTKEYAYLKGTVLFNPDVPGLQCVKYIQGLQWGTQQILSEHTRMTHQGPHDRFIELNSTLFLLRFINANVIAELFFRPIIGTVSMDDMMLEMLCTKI
SMARCA2 activ – increases SMARCA2 function in MMTV reporter cells; MG213 cells, MMTV-luciferase reporter, dexamethasone, overnight; activation, % at 9.1 µM; 1% of 370,000 active; AID 652017; in the data active = activation above about 7.8%;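 note: 0% = vehicle wells and 100% = reference activator wells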
ssDAF12 agonist – activators of S. stercoralis DAF-12 nuclear receptor; activation, % at 6.8 µM; AID 652126; HEK293 ssDAF-12/GRIP1 lit1-tk-luc reporter, luminescence; % of 3 µM dafachronic acid response; 1% of 370,000 active;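 active = activation above the mean over all tested compounds plus 3 SD, cut at about 0.9% in these data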;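 note: 0% = DMSO-only wells and 100% = 3 µM delta7-dafachronic acid wells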
DAX1 inh confirm – NR0B1 (human) inhibition, confirmation | shares compounds with DAX1 inh-1 | HEK293T StAR-promoter luciferase reporter, SF-1/DAX-1 repression | 87% of 2,400 active | inhibition, % at 6.8 µM;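 active = inhibition above the average of every tested compound plus 3 SD, cut at about 3.8% in these data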;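 note: 0% = DAX-1 cells with DMSO and 100% = no DAX-1 control cells with DMSO; active compounds raise luminescence by relieving repression of the StAR reporter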
Target sequence (P51843 whole entry, looked up): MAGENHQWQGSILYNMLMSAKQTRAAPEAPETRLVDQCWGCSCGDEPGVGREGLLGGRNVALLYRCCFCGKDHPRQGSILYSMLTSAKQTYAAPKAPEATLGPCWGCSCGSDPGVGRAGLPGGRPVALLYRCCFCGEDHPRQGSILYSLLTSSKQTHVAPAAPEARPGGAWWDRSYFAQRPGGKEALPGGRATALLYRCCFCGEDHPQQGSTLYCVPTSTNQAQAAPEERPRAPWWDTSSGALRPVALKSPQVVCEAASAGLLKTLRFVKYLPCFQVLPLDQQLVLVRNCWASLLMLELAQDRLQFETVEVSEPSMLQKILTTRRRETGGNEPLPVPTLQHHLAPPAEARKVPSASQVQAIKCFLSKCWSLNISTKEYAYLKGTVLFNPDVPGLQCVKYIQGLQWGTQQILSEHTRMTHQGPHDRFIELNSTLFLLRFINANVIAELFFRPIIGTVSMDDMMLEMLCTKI
SF1 mutant ctr – nonselective inhibitor or artifact in SF-1 mutant DAX1 counter-screen. shares compounds with DAX1 inh-1. HEK293 StAR-luciferase, SF-1 AF2 mutant, luminescence. inhibition, % at 6.8 µM. 78% of 2,400 active. AID 652136;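 active = inhibition above the mean of all tested compounds plus 3 SD, cut at about 3% in these data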;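 note: 0% = DAX-1 transfected cells with DMSO and 100% = cells without DAX-1 with DMSO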
SMARCA2 conf – SMARCA2 activation, confirmation screen | shares compounds with SMARCA2 activ | MG213 cells, MMTV-luciferase with dexamethasone, luminescence, overnight; MG213 cells expressing E1A, Rb sequestered; DMSO wells 0%, reference activator 100% | activation, % at 9.1 µM | 30% of 3,500 active;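 active = activation above its plate's cutoff, the mean activation of tested wells plus 3 SD, cut at about 7.9% in these data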
GAL4-VP16 Luc – activates GAL4-VP16 luciferase, flagging SMARCA2 activator hits. shares compounds with SMARCA2 activ. HEK293 GAL4-VP16 pG5luc reporter, luciferase luminescence; scaled: DMSO wells 0%, SAHA wells 100%. activation, % at 9.1 µM. 41% of 3,500 active. AID 686939;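 active = activation above the solvent-only control well mean plus 3 SD, averaged across control plates, cut at about 5.2% in these data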
LXRb hcDAF ctr – activates human LXR-beta, counter-screen for hcDAF-12 agonists. shares compounds with hcDAF-12 act. HEK293 Gal4-LXR tk-luc reporter, luminescence, 24 h; normalized: DMSO 0%, positive control 100%. activation, % at 6.8 µM. 3,400 tested, under 10 active;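 active = mean percent activation of the reporter above a cutoff set as the average over tested compounds plus their standard deviation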
hcDAF12 conf – hcDAF-12 agonism, confirmation assay; shares compounds with hcDAF-12 act; HEK293 hcDAF-12 lit1-tk-luc reporter, luminescence; % of Δ7-dafachronic acid response; activation, % at 6.8 µM; 61% of 3,400 active; AID 743032;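 active = mean activation across triplicate tests above the threshold derived from the earlier primary screen, cut at about 5.5% in these data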;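 note: 0% = DMSO only wells and 100% = 3 µM Δ7-dafachronic acid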
hgDAF12 conf – confirmation of H. glycines DAF-12 agonists; shares compounds with hgDAF12 agonist; activation, % at 6.8 µM; AID 743050; 80% of 3,300 active; HEK293 GAL4-hgDAF12 luciferase reporter, agonist mode; percent of butyrate response;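 active = mean activation over triplicate wells above the hit cutoff derived from the earlier primary screen, cut at about 11% in these data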;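 note: 0% = DMSO low control and 100% = 2 mM sodium butyrate high control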
LXR ag 2 – activates human LXR-beta, counter-screen for DAF-12 agonists; shares compounds with hgDAF12 agonist; AID 743051; 3,300 tested, under 10 active; activation, % at 6.8 µM; HEK293 Gal4-LXR luciferase reporter, 24 h;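 active = mean activation of the triplicate above a set limit carried over from the primary screen, none filed active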
The depositor's hits bear a star; . = no result shown.

SMILES | hcDAF-12 act | hgDAF12 agonist | DAX1 inh-1 | DAX1 inh-2 | SMARCA2 activ | ssDAF12 agonist | SMARCA2 conf | GAL4-VP16 Luc | others
Cc1cccc(C(=O)NCC(=O)OCC(=O)NC2CCCCCCC2)c1 | 1 | 0 | 2 | -1 | -2 | -2 | . | .
CCC1CCC/C1=N\NC(=O)c1ccoc1C (configuration not stated) | 4 | 17* | 11* | 1 | 3 | 0 | . | . | DAX1 inh confirm=0;SF1 mutant ctr=0;hgDAF12 conf=5;LXR ag 2=0
O=C(Nc1ccc2c(c1)OCCO2)C(=O)c1c[nH]c2ccccc12 | 5 | 10 | 2 | -3 | 2 | 1 | . | .
COCc1[nH]nc2c1C(c1ccc(F)cc1)N(Cc1ccccc1)C2=O (configuration not stated) | 1 | 0 | -1 | . | -5 | -1 | . | .
C=CCNc1nc(-c2cc3ccccc3o2)cs1 | 9.1* | 18* | 6.5* | 0 | 3 | 1.5* | . | . | DAX1 inh confirm=14*;SF1 mutant ctr=4.1*;LXRb hcDAF ctr=2;hcDAF12 conf=8.3*;hgDAF12 conf=18*;LXR ag 2=1
Cc1ccc2nc(N(CCN3CCOCC3)C(=O)CCS(=O)(=O)c3ccccc3)sc2c1 | 0 | 14* | 5.1* | 4 | 8 | 0 | . | . | DAX1 inh confirm=6.8*;SF1 mutant ctr=4.8*;hgDAF12 conf=11*;LXR ag 2=0
N#Cc1ccccc1OCCN1C(=O)c2ccccc2C1=O | 4 | 3 | 1 | 2 | 2 | -1 | . | .
O=C(C(=O)N1CCN(S(=O)(=O)c2ccc(Cl)cc2)CC1)c1cccc(C(F)(F)F)c1 | -1 | 1 | 1 | . | -5 | -1 | . | .
O=C(NNC(=S)Nc1cccc2ccccc12)c1cccc(Br)c1 | 6 | 0 | 0 | 0 | -1 | 0 | . | .
Cc1ccc(Cc2c(-c3ccc(Br)cc3)nc3cc(C)ccn23)cc1 | 4 | 14* | 7.5* | 4 | 8.2* | 0 | 5 | 4 | DAX1 inh confirm=3.7*;SF1 mutant ctr=2;hgDAF12 conf=1;LXR ag 2=0
Cc1cc(C(=O)CSc2cccc[n+]2[O-])c(C)n1-c1ccccc1 | 7.5* | 16* | 8.1* | 1 | 1 | 1 | . | . | DAX1 inh confirm=17*;SF1 mutant ctr=7.8*;LXRb hcDAF ctr=1;hcDAF12 conf=7.2*;hgDAF12 conf=13*;LXR ag 2=1
Cc1ccc(-c2nc3ccc(Br)cn3c2Cc2ccccc2)cc1 | 3 | 14* | 5.4* | . | 4 | 1 | . | . | DAX1 inh confirm=8.2*;SF1 mutant ctr=3;hgDAF12 conf=16*;LXR ag 2=1
COc1cccc(CNC(=O)C2CCCN(c3ncccn3)C2)c1OC (configuration not stated) | 3 | 1 | -1 | . | -2 | -2 | . | .
O=C(Nc1ccccn1)c1csc2c1CCCC2 | 6.0* | 19* | 3 | 1 | 11* | 0 | 6 | 6.5* | hgDAF12 conf=16*;LXR ag 2=1
C=CCN1[C@H](C)COc2cc(F)ccc2S1(=O)=O | -1 | 2 | 0 | . | 7 | -1 | . | .
c1ccc2sc(NN=C3CCCCCC3)nc2c1 | 12* | 13* | 5.2* | 1 | 0 | 1 | . | . | DAX1 inh confirm=5.4*;SF1 mutant ctr=1;LXRb hcDAF ctr=2;hcDAF12 conf=11*;hgDAF12 conf=6;LXR ag 2=1
Cc1ccc(NC(=O)c2c(C)nc3ccccn23)cc1C | 1 | 14* | 5.8* | 5.6* | 2 | -1 | . | . | DAX1 inh confirm=8.9*;SF1 mutant ctr=6.1*;hgDAF12 conf=16*;LXR ag 2=1
COC(=O)N1Cc2ccnnc2CC1c1ccccc1-c1ccc(OC)cc1 (configuration not stated) | 1 | -2 | 1 | . | -4 | -1 | . | .
O=C(O)c1ccc(N/N=C/c2ccc(-c3ccccc3Cl)o2)cc1 | 9.8* | 24* | 9.2* | -1 | 0 | 1.3* | . | . | DAX1 inh confirm=26*;SF1 mutant ctr=11*;LXRb hcDAF ctr=2;hcDAF12 conf=12*;hgDAF12 conf=12*;LXR ag 2=1
C/C(=N\NC(=O)c1ccccn1)c1ccc(C(=O)O)s1 | 4 | 22* | 5.2* | . | 6 | 1 | . | . | DAX1 inh confirm=3;SF1 mutant ctr=3;hgDAF12 conf=11*;LXR ag 2=0
COc1ccc(C2CC(c3c(O)cc(C)oc3=O)=NCCS2)c(OC)c1 (configuration not stated) | . | . | . | 0 | . | . | . | .
CCc1ccc(NC2=CC(=O)C(=O)c3ccccc32)cc1 | 1 | 6 | -1 | -1 | 3 | 0 | . | .
CNc1ccccc(-c2ccc3ccccc3n2)c1=O | 7.0* | 3 | 0 | 0 | 15* | 0 | 6 | 5.2* | LXRb hcDAF ctr=1;hcDAF12 conf=7.2*
C(=NOCc1ccccc1)c1ccccn1 | 2 | 17* | 6.0* | 3 | 2 | 0 | . | . | DAX1 inh confirm=6.1*;SF1 mutant ctr=2.9*;hgDAF12 conf=14*;LXR ag 2=1
O=C(OCc1ccccc1)[C@H](Cc1ccccc1)NC(=O)[C@@H]1CC=C[C@@H]2CCN(Cc3ccccc3)C(=O)[C@@H]21 | -1 | -1 | . | . | . | -2 | . | .
SMILES | hcDAF-12 act | hgDAF12 agonist | DAX1 inh-1 | DAX1 inh-2 | SMARCA2 activ | ssDAF12 agonist | SMARCA2 conf | GAL4-VP16 Luc | others
O=C(Nc1nc2cc3c(cc2s1)OCCO3)C1CCCCC1 | 4 | 13* | 15* | 1 | 0 | 1 | . | . | DAX1 inh confirm=12*;SF1 mutant ctr=4.4*;hgDAF12 conf=15*;LXR ag 2=1
CC(C)(C)OC(=O)N1CCC[C@@H]1C(=O)N1CCC[C@H]1C(=O)NCc1ccccc1 | 0 | -1 | 0 | . | -1 | -1 | . | .
NC(=O)c1ccccc1N/C=C/C(=O)c1ccc(Cl)cc1Cl | 8.1* | 16* | 6.3* | -1 | 3 | 0 | . | . | DAX1 inh confirm=17*;SF1 mutant ctr=7.6*;LXRb hcDAF ctr=1;hcDAF12 conf=8.2*;hgDAF12 conf=17*;LXR ag 2=1
CCOC(=O)CSc1ccc(-c2nc3ccccc3[nH]2)cn1 | -1 | 5 | -1 | 2 | 0 | -1 | . | .
Cc1ccc(N/N=C(\C#N)C(=N)N2CCCCCC2)cc1 | 12* | 19* | 10* | 2 | 8.3* | 2.0* | 12* | 14* | DAX1 inh confirm=16*;SF1 mutant ctr=6.8*;LXRb hcDAF ctr=2;hcDAF12 conf=9.7*;hgDAF12 conf=23*;LXR ag 2=1
O=C(NC(CC1=CCCCC1)c1ccc2ccccc2c1)C(F)(F)F (configuration not stated) | 0 | 1 | 1 | . | -1 | -1 | . | .
CSc1nsc(/C=C/Nc2ccc(C)c(C)c2)c1C#N | 4 | 2 | 0 | 2 | 0 | 0 | . | .
O=C(COC(=O)COc1ccccc1[N+](=O)[O-])Nc1ccc2c(c1)OCO2 | 1 | -2 | 0 | -1 | 2 | -1 | . | .
